Compound activity from PubChem.
Sampled rows, rich in hits. Any-hit rate of the full collection: about 8.8%.
HT1080NT lethal – qHTS for induction of synthetic lethality in tumor cells producing 2HG: qHTS for the HT-1080-NT fibrosarcoma cell line. AID 686970, 2013. Potency, µM (doses to about 46.1 µM), most hits filed as cytotoxic. 1.6% of 360,000 active. HT-1080-NT fibrosarcoma viability, CellTiter-Glo ATP luminescence, 48 h;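 note: NT is the 2HG producing partner of a matched IDH1 knockdown line; nearly all actives have a fitted effect of over 55% in size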
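Viability of the 2HG-overproducing fibrosarcoma line after 48 hours of compound exposure at 37 degrees C was determined by luminescence with CellTiter-Glo, and concentration-effect curves were then fitted and categorized.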
KB-3-1 cytotox – qHTS assay for MDR1-selective chemotherapeutics: Primary screen using the parental adenocarcinoma cell KB-3-1. KB-3-1 viability, CellTiter-Glo ATP luminescence, 72 h. Potency, µM (doses to about 46.1 µM), usual class: cytotoxic. AID 1347075, 2019. 1.4% of 400,000 active; note: nearly all actives have a fitted effect of over 60% in size
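Screening of KB-3-1 cells (DMEM, 10% FBS, phenol-red free) ran from lowest to highest compound concentration; after 72 h at 37 °C viability was read luminescently and curves fitted.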
IL-1B inflam inh – qHTS for Inhibitors of Inflammasome Signaling: IL-1-beta AlphaLISA Primary Screen; activity change, % at 57.5 µM; THP-1 LPS/ATP IL-1B secretion, AlphaLISA, 16 h; active compounds read low; 4.7% of 360,000 active; in the data active = activity change below about -50%; inconclusive = mostly about -30% to -49%
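THP-1 cells pretreated 1 hr with compounds (up to 57.5 uM final), then stimulated with LPS (250 ng/mL final) plus ATP (1.25 mM final); secreted IL-1B measured by AlphaLISA after 16 hr, decreased signal indicating inhibition.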
HT1080 IDH1KD tx – qHTS for induction of synthetic lethality in tumor cells producing 2HG: qHTS for the HT-1080-IDH1KD cell line | 2% of 360,000 active | HT-1080 IDH1 knockdown viability, ATP luminescence, 48 h | AID 686971, 2013 | Potency, µM (doses to about 46.1 µM), usual class: cytotoxic
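% activity derives from luminescence (CellTiter-Glo), normalised to DMSO and no-cell wells. HT-1080-IDH1KD cells, 750/well, had 48 h compound exposure at 37 °C.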
KB-V1 cytotox – qHTS assay for MDR1-selective chemotherapeutics: Primary screen using the drug-selected MDR subline cells KB-V1. KB-V1 MDR cells viability, CellTiter-Glo, 72 h. Potency, µM (top dose mostly 46.1 µM), hits mostly cytotoxic. 3.4% of 400,000 active; note: nearly all actives have a fitted effect of over 60% in size
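Following 72 h at 37 degrees C with compound, KB-V1 cell viability was read by CellTiter-Glo luminescence, medium being phenol-red-free DMEM plus 10% FBS; concentration-response parameters came from normalized, curve-fitted qHTS data.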
Each line names hits and unclear results; the compound was inactive in the other large screens; ! = a repeat was not active. Unless noted, calls come from the whole dose curve; as a rule, active = well fitted curve in the direction sought with a large enough effect; inconclusive = small, poorly fitted or top-dose-only effect, or another doubt; inactive = no such curve, though single readings can be large; an effect the other way counts as inactive or inconclusive.

OC(c1ccccc1)(c1ccccc1)C1CCN(CCCOc2ccccc2Cl)CC1	HT1080NT lethal 21µM, KB-3-1 cytotox inconclusive, IL-1B inflam inh inconclusive, HT1080 IDH1KD tx inconclusive, KB-V1 cytotox inconclusive
CC(=O)N1CCN(CC(=O)Nc2ccc3c(c2)CCC3)CC1	none
Cc1ccc(S(=O)(=O)N2C[C@H]3N(C(=O)OC(C)C)N(C(=O)OC(C)C)C[C@H](OC(=O)Nc4c(C)noc4C)[C@@]3(O)C2)cc1	IL-1B inflam inh -50.7
O=C(Nc1cnn(C23CC4CC(CC(C4)C2)C3)c1)c1cnn2c(C(F)(F)F)cc(-c3ccco3)nc12	IL-1B inflam inh -80, KB-V1 cytotox 8.2µM
Cc1cc(C)cc(Cn2cc(CN3CC(N(C)C)CS3(=O)=O)nn2)c1 (configuration not stated)	none
Nc1ncnc(Oc2cccc3cccnc23)c1[N+](=O)[O-]	none
NC(=O)CN1C(=O)C(O)(CC(=O)/C=C\C=C\c2ccccc2)c2ccccc21 (configuration not stated)	IL-1B inflam inh -85.6
Cc1cccc(OCC(=O)NNC(=O)CCCCC(=O)NNC(=O)COc2cccc(C)c2)c1	none
CCc1nnc2c3ccccc3nc(N3CCN(c4cc(Cl)ccc4C)CC3)n12	none (no result: HT1080NT lethal, IL-1B inflam inh, HT1080 IDH1KD tx)
CC(=O)c1cccc(NC(=O)NC2CCCCCCC2)c1	KB-V1 cytotox inconclusive
COc1ccc(C(C(=O)NC2CCCCC2)N(C(=O)CCl)c2cccc(Cl)c2)cc1 (configuration not stated)	HT1080NT lethal 9.2µM, KB-3-1 cytotox 18µM, IL-1B inflam inh -110, HT1080 IDH1KD tx 1.6µM, KB-V1 cytotox 16µM
COc1ccc(NC(=O)C(=O)NCCc2csc3nc(-c4ccccc4F)nn23)cc1OC	none (no result: HT1080NT lethal, IL-1B inflam inh, HT1080 IDH1KD tx)
Cc1cccc(OCCCCc2c(C)n[nH]c2C)c1C	HT1080NT lethal inconclusive, KB-3-1 cytotox inconclusive, HT1080 IDH1KD tx inconclusive, KB-V1 cytotox 16.4µM
O=C(Nc1ccc(S(=O)(=O)Nc2cnc3ccccc3n2)cc1)c1ccc(Cl)c([N+](=O)[O-])c1	none
Cc1ccc(NC(=S)N(CCN(C)C)Cc2cc3cc(C)cc(C)c3[nH]c2=O)cc1	IL-1B inflam inh -53, KB-V1 cytotox inconclusive
CC1(C(=O)NS(=O)(=O)c2cccs2)CCN1C(=O)CC1CCCCC1 (configuration not stated)	none
Cc1ccc(NC(=O)C2CCCN(c3ncccn3)C2)c(C)c1 (configuration not stated)	none
Cc1c(C(=O)Nc2cccc(Oc3ccccc3)c2)sc(=O)n1Cc1ccc(F)cc1	KB-3-1 cytotox inconclusive, KB-V1 cytotox inconclusive
NS(=O)(=O)c1ccc(N2N=C(c3ccccc3)CC2c2ccccc2)cc1 (configuration not stated)	HT1080NT lethal inconclusive, KB-3-1 cytotox inconclusive, IL-1B inflam inh -52, HT1080 IDH1KD tx inconclusive, KB-V1 cytotox inconclusive
CN(CC(=O)O)c1ccc(/C=C/c2ccnc3ccccc23)cc1	KB-V1 cytotox inconclusive (no result: HT1080NT lethal, IL-1B inflam inh, HT1080 IDH1KD tx)
CC(=O)Nc1ccc(Nc2ncnc3c2cnn3-c2cccc(C)c2)cc1	KB-V1 cytotox 16.4µM
O=C(/C=C/c1ccc(F)cc1)Nc1cccc([S+](=O)([O-])Nc2ccccc2F)c1	none (no result: HT1080NT lethal, IL-1B inflam inh, HT1080 IDH1KD tx)
CC(C)C1C(=O)N(Cc2cn(CCC3OCCCO3)nn2)CCS(=O)(=O)N1Cc1ccc(-c2ccc(Cl)nc2)cc1 (configuration not stated)	IL-1B inflam inh inconclusive
CCOc1ccc(Nc2cc(C)nc3c(C)cccc23)cc1	HT1080NT lethal inconclusive, IL-1B inflam inh -62.7, HT1080 IDH1KD tx inconclusive, KB-V1 cytotox inconclusive
COc1cc(-c2noc(C)c2C#Cc2ccc(N)cc2)cc(OC)c1OC	HT1080NT lethal 0.82µM, KB-3-1 cytotox 0.82µM!, HT1080 IDH1KD tx 0.65µM, KB-V1 cytotox 1.3µM!
CCCCCCCCN1C(=O)[C@H](CC(=O)N2CCN(C(=O)c3ccco3)CC2)C[C@@]2(C(=O)OC)CC(C)(C)CC=C12	HT1080NT lethal inconclusive, IL-1B inflam inh -50.9, HT1080 IDH1KD tx inconclusive, KB-V1 cytotox inconclusive
COc1ccc(/C=C2\C=Cc3ccccc32)cc1	KB-3-1 cytotox inconclusive (no result: HT1080NT lethal, IL-1B inflam inh, HT1080 IDH1KD tx)
COC(=O)Cn1cc(C(=O)C2CC2)c2ccccc21	IL-1B inflam inh -89
CC1(C(=O)Nc2cccc(C#N)c2)CCN1C(=O)C/C=C/c1ccccc1 (configuration not stated)	KB-V1 cytotox inconclusive
CC(C)C(=O)C1=Cc2cccc([N+](=O)[O-])c2OC1N1CCOCC1 (configuration not stated)	IL-1B inflam inh -59.7, KB-V1 cytotox inconclusive
COc1ccc(Cl)c2sc(N(CCN(C)C)C(=O)C3=COCCO3)nc12	none
COc1ccc(-c2n[nH]c(=S)n2-c2ccc(C)cc2)cc1	none
Cc1ccc(/C=C/C(=O)c2ccc([N+](=O)[O-])o2)cc1	HT1080NT lethal 11.6µM, IL-1B inflam inh -113.3, HT1080 IDH1KD tx 3.66µM, KB-V1 cytotox inconclusive
CC1=CC(C)(C)N=C(Nc2nc(C)c3cc(C)cc(C)c3n2)N1	KB-3-1 cytotox inconclusive, IL-1B inflam inh -95
CCc1ccccc1NC(=O)c1cnn(-c2ccccc2)c1C	IL-1B inflam inh -93
CC1CC(C)CN(C(=O)C(C)N2CCN(S(=O)(=O)c3cccs3)CC2)C1 (configuration not stated)	none
Cc1cccc(N2CCN(C(=O)c3ccc4c(c3)NC(=O)C(CSCc3cccc(F)c3)N4)CC2C)c1 (configuration not stated)	none
COc1ccc(NC(=S)N2CCN(S(=O)(=O)c3ccc(OC)cc3)CC2)cc1	KB-V1 cytotox inconclusive
CCCN1CCN(CC2=C(C(=O)OCC)C(c3ccc(OC(C)C)cc3)NC(=O)N2)CC1 (configuration not stated)	none (no result: HT1080NT lethal, IL-1B inflam inh, HT1080 IDH1KD tx)
O=C(/C=C/[C@H]1O[C@@H](n2cnc3c(NC(=O)c4ccccc4)ncnc32)[C@H](O)[C@@H]1O)NCc1cccs1	none
CN1CCN(c2ccc(C(F)(F)F)cc2NC(=O)Nc2ccccc2)CC1	HT1080NT lethal inconclusive, IL-1B inflam inh -84.4
COc1ccc(CN2CCN(C(=O)c3ccc(S(=O)(=O)N4CCCCCC4)cc3)CC2)cc1F	KB-3-1 cytotox 23µM, KB-V1 cytotox inconclusive
S=c1[nH]nc(-c2cc(-c3ccccc3)n[nH]2)n1/N=C/C(Br)=C/c1ccccc1	HT1080NT lethal 7.3µM, KB-3-1 cytotox 15µM, IL-1B inflam inh -99, HT1080 IDH1KD tx 5.8µM, KB-V1 cytotox inconclusive
O=C(Nc1ccccc1N1CCOCC1)c1ccc(Br)o1	KB-3-1 cytotox inconclusive, KB-V1 cytotox inconclusive
Cc1cccc(NCc2cccc3ccccc23)n1	none
